Screening results as filed in PubChem BioAssay.
AHR activator: AHR activators, primary screen, cell-based, luminescence, luciferase reporter, human | 2.5% of 320,000 active | activation, % at 5 µM | AHR-responsive luciferase reporter cells; in the data active = activation above about 47%;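 also: 0% = vehicle wells and 100% = reference agonist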
HSF1 activator: HSF-1 activators, primary screen, NIH3T3-HGL cells, MG132 stress, luminescence, single point; 1.7% of 300,000 active; activation, % at 9 µM; AID 504408, 2011; NIH3T3-HGL HSF-1 luciferase reporter, 8 h; 100% = twice DMSO control signal;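 active = mean replicate activation of at least 50% with a set share of replicates each reaching 50%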;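 also: 0% = median of the neutral control wells and 100% = twice that signal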
HSF1 inh: HSF1 inhibitors in luciferase reporter cells, primary screen, cell-based, NIH3T3, luminescence. activity change, negative = inhibition, % at 7.5 µM (by protocol). NIH3T3-HGL HSE-luciferase, MG132-induced, luminescence 8 h; active compounds read low. 0.77% of 300,000 active;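 active = more than half of replicate wells show activity change below -50%, luminescence cut by over half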;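 also: luciferase reports HSF-1 transcriptional activity via heat shock element; 0% = median of DMSO wells and -100% = zero luminescence signal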
FXN GAA850 act: FXN promoter activators, primary screen, cell-based, luciferase luminescence, HEK293 lucGAA850 | 0.56% of 360,000 active | activation, % at 6 µM | HEK293 lucGAA850 FXN promoter luciferase reporter, 24 h; percent of 10 µM SAHA response;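 active = activation above the average of all compounds screened plus 3 SD, cutoff fixed separately per campaign, cut at about 7.5% in these data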;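 also: 0% = DMSO wells and 100% = 10 µM SAHA wells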
AHR act confirm: AHR activators, confirmation, cell-based, luminescence, luciferase reporter, human | AID 2845, 2010 | human cells, AHR-responsive luciferase reporter | shares compounds with AHR activator | 87% of 2,300 active | activation, % at 9 µM; in the data active = activation above about 49%;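 also: HepG2 hepatoma cells carrying a DRE-driven firefly luciferase reporter; 0% = vehicle wells and 100% = reference agonist wells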
PXR counter: human PXR activators, counter-screen for AHR activator project, cell-based, luciferase luminescence. shares compounds with AHR activator. activation, % at 11.6 µM. 88% of 2,300 active. cell-based PXR reporter. AID 434939, 2010; in the data active = activation above about 11%;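 also: human hepatoma DPX-2 cells expressing full-length human PXR; 0% = DMSO and 100% = reference agonist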
Target sequence (O75469 whole entry, looked up): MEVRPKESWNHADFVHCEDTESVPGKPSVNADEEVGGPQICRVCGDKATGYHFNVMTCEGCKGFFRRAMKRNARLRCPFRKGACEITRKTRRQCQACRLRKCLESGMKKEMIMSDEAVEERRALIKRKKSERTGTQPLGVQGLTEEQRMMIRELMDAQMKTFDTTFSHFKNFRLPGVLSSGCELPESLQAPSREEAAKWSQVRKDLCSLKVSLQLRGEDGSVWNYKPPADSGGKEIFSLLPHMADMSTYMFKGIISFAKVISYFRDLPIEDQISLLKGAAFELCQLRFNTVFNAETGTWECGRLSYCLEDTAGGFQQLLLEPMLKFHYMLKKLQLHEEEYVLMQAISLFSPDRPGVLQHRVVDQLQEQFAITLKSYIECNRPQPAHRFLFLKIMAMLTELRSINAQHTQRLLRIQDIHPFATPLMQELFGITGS
Numbers without * were called inactive; · = no result shown. An excerpt weighted towards active compounds, which were near 4.6% of everything screened.

SMILES | AHR activator | HSF1 activator | HSF1 inh | FXN GAA850 act | AHR act confirm | PXR counter
Cc1nc(-c2ccc(C(F)(F)F)cc2)sc1C(=O)NN | 86* | -12 | -10 | 3 | 10 | 14*
CCc1ccccc1NC(=O)COc1ccc2c(=O)c(Oc3cc(C)ccc3C)coc2c1 | 4 | 71* | 29 | -3 | · | ·
O=C1NCCC/C1=N\Nc1ccc(Br)cc1 | 119* | 0 | -8 | 2 | 124* | 21*
CC1(C)CC(NC(=O)CSc2ccccc2)CC(C)(C)N1 | 4 | 6 | -8 | 1 | · | ·
O=C(COc1ccc2ccccc2c1)N/N=C/C1CC=CCC1 (stereo unspecified) | 85* | 7 | 0 | 4 | 47 | 12*
O=C1Nc2ccccc2C1c1ncc(C(F)(F)F)cc1Cl (stereo unspecified) | 90* | 9 | 6 | 2 | 30 | 21*
c1ccc(-c2cc(-c3ccccc3)ncn2)cc1 | 0 | · | · | 1 | · | ·
CCOC(=O)c1[nH]c2cc3c(cc2c1NC(=O)CN1CCCCC1C)OCO3 (stereo unspecified) | 97* | 22 | 0 | · | 92* | 182*
CCOc1cc(NC(=S)NCC2CCCO2)c(OCC)cc1NC(=O)c1ccccc1F (stereo unspecified) | 5 | 23 | 9 | -1 | · | ·
Nc1c(Cl)cc(C2=NCCn3nc4cc([N+](=O)[O-])ccc4c32)cc1Cl | 118* | · | · | 3 | 104* | 54*
COc1ccc(/C=C/C(=O)Nc2ccccc2C(=O)O)cc1 | 0 | -43 | -39 | 0 | · | ·
CC1CCN(c2ccc(NC(=S)NC(=O)c3ccc(-c4cccc([N+](=O)[O-])c4)o3)cc2)CC1 | 82* | 21 | 8 | 3 | 27 | 15*
CCN1C(=O)[C@H]2[C@H]3CN=C(SCC4CC4)N3[C@@](Cc3ccccc3)(C(=O)OC)[C@H]2C1=O | · | · | · | 2 | · | ·
Cc1ccc2nsnc2c1NC(=O)c1sc2ccccc2c1Cl | 5 | -3 | -4 | -1 | · | ·
COC(=O)c1ccc(NC(=O)C2C3C=CC(C3)C2C(=O)O)cc1 (stereo unspecified) | 4 | -53 | -52* | 0 | · | ·
Cc1c(/C=N/n2cnnc2)c2ccccc2n1CCOc1ccccc1 | 16 | 15 | 5 | 2 | · | ·
Cc1c(/C=N/NC(=O)COc2ccccc2[N+](=O)[O-])c2ccccc2n1C | 81* | 8 | -3 | 1 | 95* | 101*
CN1CCN(CC(=O)Nc2c(C(=O)c3ccccc3)oc3ccccc23)CC1 | 79* | 3 | -2 | 0 | 61* | 20*
Cc1nn(-c2ccccc2)c2nc(-c3ccccc3)cc(C(=O)N3CCOCC3)c12 | -3 | -20 | 2 | 0 | · | ·
CCOc1ncccc1C(=O)Nc1nnc(C2CC2)s1 | 104* | -9 | 1 | 0 | 95* | 36*
CCOc1ccc(C2/C(=C(\O)c3ccc4c(c3)OCCO4)C(=O)C(=O)N2CCCn2ccnc2)cc1OC (stereo unspecified) | 3 | -18 | 1 | -1 | · | ·
CN=c1scc(C)n1/N=C/c1cc(Br)c(O)c(Br)c1 | 118* | 46 | 7 | 2 | 110* | 14*
Fc1ccc2cnc(-c3cccnc3)cc2c1 | 89* | · | · | 1 | 87* | 26*
CCOC(=O)c1sc(Nc2ccc(C)cc2C)nc1C | 13 | 6 | 2 | 5 | · | ·
COc1ccccc1NC(=O)c1ccc2c(c1)nnn2C | 95* | 10 | 1 | 3 | 74* | ·
SMILES | AHR activator | HSF1 activator | HSF1 inh | FXN GAA850 act | AHR act confirm | PXR counter
OCCCNc1nc(-c2ccc(Cl)cc2)nc2ccccc12 | 88* | -25 | -10 | 3 | 104* | 62*
COc1cc2c(cc1NC(=S)Nc1cccc(C(F)(F)F)c1)oc1ccccc12 | 107* | 17 | 1 | 0 | 92* | 29*
Cn1cc(C(=O)N/N=C/C(Br)=C\c2ccccc2)ccc1=O | 112* | 87* | 65 | 5 | 77* | 11*
CCn1ncc(Br)c1C(=O)Nc1ccc(C(=O)OC(C)C)cc1 | -5 | 0 | 0 | 2 | · | ·
COC(=O)c1ccc(NC(=O)C2CC3CCC2C3)cc1 (stereo unspecified) | 3 | 45 | 18 | 4 | · | ·
Cc1ccc2nc(-c3ccc(-c4cccc(Cl)c4)cc3)c(NCc3ccccc3)n2c1 | 86* | -38 | -19 | 1 | 37 | 28*
CCc1ccc(C(=O)CN(C#N)c2nc(C)cc(C)n2)cc1 | 85* | 4 | 10 | 3 | 63* | 19*
COc1cccc(-n2c(SCC(=O)NCC3CCCO3)nc3c([nH]c4ccccc43)c2=O)c1 (stereo unspecified) | 88* | -12 | -4 | -2 | 128* | 89*
CC(C)(C)c1[nH]nc2c1C(c1ccc(OC(=O)c3ccco3)cc1)C(C#N)=C(N)O2 (stereo unspecified) | 0 | 50 | 13 | 0 | · | ·
CC1=NN(C(N)=S)C(=O)C1N=Nc1ccc([N+](=O)[O-])cc1 (stereo unspecified) | 0 | 21 | 26 | 2 | · | ·
COc1ccc(-c2cnc3cccnn23)cn1 | · | · | · | 2 | · | ·
Cc1c(-c2nc3ccccc3[nH]2)cnn1C | -1 | · | · | 2 | · | ·
Cn1cc(/C=C(\NC(=O)c2ccccc2)C(=O)N2CCOCC2)c2ccccc21 | 85* | -7 | 2 | -1 | 33 | 87*
Cc1ccc(/C=N/Nc2nc3ccccc3s2)o1 | 111* | 9 | 6 | 4 | 113* | 14*
COc1ccc(-c2noc(COc3ccc4c(c3)OCO4)n2)cc1 | 0 | -6 | -4 | 0 | · | ·
CCOc1cc2nc(-c3ccc(OC)c(OC)c3)nc(NCCCN3CCOCC3)c2cc1OC | 101* | 11 | 3 | -3 | 120* | 17*
c1ccc2c(c1)[nH]c1c(N3CCN(C4CCCCC4)CC3)ncnc12 | 80* | -8 | 26 | 0 | 68* | 14*
Nc1n[nH]c(C2CC2)c1N=Nc1ccc(Cl)cc1 | 81* | 1 | -6 | 0 | 101* | 9
C=CCNC(=O)c1ccccc1NC(=O)c1cccc2ccccc12 | 94* | -11 | -2 | -1 | 89* | 84*
O=S(=O)(c1ccc(Cl)cc1)N1CCSC1c1ccco1 (stereo unspecified) | 2 | · | · | -3 | · | ·
O=C(NC(=S)Nc1ccc(N2CCCCC2)cc1)c1ccco1 | 5 | 30 | 20 | 4 | · | ·
NC(=S)N/N=C/c1ccc(-c2cc(Cl)c(Cl)cc2Cl)o1 | 108* | 14 | 4 | 4 | 102* | 22*
Cc1ccc(-n2c(O)c(/C=N/NC(=O)C3COc4ccccc4O3)c3ccccc3c2=O)cc1 (stereo unspecified) | 1 | 4 | 0 | 2 | · | ·
Clc1ccc(-n2nnc(-c3nccs3)n2)cc1Cl | 116* | 19 | 15 | 5 | 84* | 33*
COC(=O)N/N=C/c1c(C)c(C(=O)c2ccc(F)cc2)n2ccccc12 | 86* | -3 | 2 | -5 | 74* | 94*
Cc1cc(C(=O)COC(=O)Cn2c(C(F)(F)F)nc3ccccc32)c(C)n1Cc1ccco1 | -3 | 18 | 13 | -1 | · | ·
Cn1c(/C=C/c2ccccc2[N+](=O)[O-])nc2ccccc2c1=O | · | 20 | 11 | 6 | · | ·
